Measurements from PubChem BioAssay (EPA / NIEHS).
Calls of active or inactive are those of the source. Rule for the calls: active = hit-call score of the fitted dose curve at least 0.9, where 1 is the maximum; inactive = score below 0.9.

Assay: ATG_TAL_CIS: Attagene CIS-FACTORIAL HepG2 Assay for human TAL Basal Promoter (AID 2282966)
Conditions: HepG2 Attagene cis-factorial TAL promoter reporter; actives raise or lower the signal
Method: ATG_CIS is a cell-based, multiplexed-readout assay that uses HepG2, a human liver cell line, with measurements taken at 24 hours after chemical dosing in a 24-well plate.ATG_TAL_CIS is one of 52 assay component(s) measured or calculated from the ATG_CIS assay. It is designed to make measurements of mRNA induction, a form of inducible reporter, as detected with fluorescence intensity signals by Reverse transcription polymerase chain reaction (RT-PCR) and Capillary electrophoresis technology.Data from the assay component ATG_TAL_CIS was analyzed into 1 assay endpoint. This assay endpoint, ATG_TAL_CIS, was analyzed with bidirectional fitting relative to DMSO as the negative control and baseline of activity. Using a type of inducible reporter, measures of mRNA for gain or loss-of-signal activity can be used to understand the background control at the transcription factor-level as they relate to the gene . Furthermore, this assay endpoint can be referred to as a secondary readout, because this assay has produced multiple assay endpoints where this one serves a background control function. To generalize the intended target to other relatable targets, this assay endpoint is annotated to the background measurement intended target family, where the subfamily is internal marker.
Human liver HepG2 cells are transiently transfected with multiple reporter transcription units (MRTUs) in 6-well plates using FuGene 6 reagent (Roche; 3 ml FuGene/1 mg DNA). The MRTU constructs are regulated by a cis-regulating element (promoter). […] A major difference between the CIS and TRANS system is that in CIS activities of endogenous TFs are measured, whereas the TRANS assay evaluates changes in activities of exogenous, chimeric NR-Gal4 proteins. […] At the end of 24 hour incubation, total RNA was isolated using TriZol reagent (Invitrogen). The isolated RNA is then reverse-transcribed using oligo(dT) primer and Mo-MLV reverse transcriptase (Invitrogen) with DNAse I (Ambion) treatment for 30 min. The one-tenth of the produced cDNA was amplified by PCR using Taq DNA polymerase (Invitrogen) and two reporter sequence-specific primers. The PCR products were fluorescently labeled by primer extension with 6-arboxyfluorescein (6-FAM) 5'-labeled reporter sequence-specific primer (2 min at 95 C, 20 s at 68 C and 10 min at 72 C) and these products were digested with 5U of HpaI (New England Biolabs) for 2h at 37 C. The fragments were purified using Qiaquick PCR columns (Qiagen), analyzed on an ABI 3130xL genetic analyzer (Applied Biosystems) with peak positions identified by using a set of X-rhodamine (ROX)-labeled MapMarker1000 molecular weight standards (BioVentures). The raw capillary electrophoresis data was processed using Attagraph software (Attagene).
For `C[C@@H](Oc1ccc(CNC(=O)c2cccnc2Oc2ccc3c(c2)OCO3)c(F)c1)C(=O)O`, the outcome was “inactive”.
In the case of `NC(N)=O`, the outcome is reported as “inactive”.
In the case of `C[C@]12C=CC(=O)C=C1CC[C@H]1[C@@H]3C[C@@H](O)[C@](O)(C(=O)CO)[C@@]3(C)C[C@H](O)[C@@]12F`, the outcome is reported as “inactive”.
In the case of `CCOc1ccc2[nH]cc(C(=O)NCc3ccccc3)c(=O)c2n1`, the outcome is reported as “inactive”.
In the case of `OC[C@H]1O[C@@H]2O[C@H]3[C@H](O)[C@@H](O)[C@@H](O[C@H]4[C@H](O)[C@@H](O)[C@@H](O[C@H]5[C@H](O)[C@@H](O)[C@@H](O[C@H]6[C@H](O)[C@@H](O)[C@@H](O[C@H]7[C@H](O)[C@@H](O)[C@@H](O[C@H]1[C@H](O)[C@H]2O)O[C@@H]7CO)O[C@@H]6CO)O[C@@H]5CO)O[C@@H]4CO)O[C@@H]3CO`, the outcome is reported as “inactive”.
With `FC(F)(F)C(F)(F)C(F)(F)C(F)(F)C(F)(F)C(F)(F)I` the outcome was “inactive”.
In the case of `O=C(Cl)C(F)(F)C(F)(F)C(F)(F)C(=O)Cl`, the outcome is reported as “inactive”.
In the case of `CCCC(CCC)C(=O)O`, the outcome is reported as “inactive”.
For `OCCOCCOCCO`, the outcome was “inactive”.
For `CCCCCCCCCCCCCCO`, the AC50 was 100 µM (active).
With `CCOC(N)=O` the outcome was “inactive”.
For `CCN(CC)C(=S)SSC(=S)N(CC)CC`, the outcome was “inactive”.
For `CCCCCCCCCC`, the outcome was “inactive”.
In the case of `CCCCOC(=O)c1ccccc1`, the outcome is reported as “inactive”.
With `C[Si](C)(C)C(F)(F)C(F)(F)C(F)(F)F` the outcome was “inactive”.
With `NC(=O)NN=Cc1ccc([N+](=O)[O-])o1` the outcome was “inactive”.
In the case of `Cc1nccn1-c1ccc(Sc2cccc(C3(C(N)=O)CCOCC3)c2)cc1`, the AC50 is reported as 6.43 µM (active).
In the case of `OCCNCCO`, the outcome is reported as “inactive”.
In the case of `C=CN1CCCC1=O`, the outcome is reported as “inactive”.
With `CNC(C)=O` the outcome was “inactive”.
For `CCCCCCOC(=O)CC(CC(=O)OCCCCCC)(OC(=O)CCC)C(=O)OCCCCCC`, the outcome was “inactive”.
With `COc1cc(C(C)C)c2c(c1)S(=O)(=O)N(COc1cc(=O)n3cccc(OCCN4CCCCC4)c3n1)C2=O` the outcome was “inactive”.
For `S=P(N1CC1)(N1CC1)N1CC1`, the outcome was “inactive”.
For `CCn1nc(C)c2c1C(=O)NCC(c1ccc(O)cc1)=N2`, the outcome was “inactive”.
In the case of `OCC(CO)(CO)CO`, the outcome is reported as “inactive”.
In the case of `O=C(NO)C1(NS(=O)(=O)c2ccc(Oc3ccc(F)cc3)cc2)CCOCC1`, the outcome is reported as “inactive”.
For `c1ccc2c(c1)-c1cccc3c1c-2cc1ccccc13`, the outcome was “inactive”.
With `CC(C)CC(C)O` (stereo not given) the outcome was “inactive”.
For `NC(=O)N(O)[C@@H]1COc2cc(OCc3ccccc3)ccc21`, the outcome was “inactive”.
In the case of `CC1(C)C(=O)N(Cl)C(=O)N1Cl`, the outcome is reported as “inactive”.
In the case of `O=C(O)c1ccc2c(c1)nc(C(=O)NC1CCN(C3CC3)CC1)n2Cc1cc(-c2ccc(Cl)s2)on1`, the outcome is reported as “inactive”.
In the case of `OCCC(F)(F)C(F)(F)C(F)(F)C(F)(F)F`, the outcome is reported as “inactive”.
In the case of `c1ccc(C(O[C@@H]2CCCN(CCc3ccc4c(c3)OCO4)C2)c2ccccc2)cc1`, the outcome is reported as “inactive”.
In the case of `O=C(O)c1cccc(C(=O)O)c1`, the outcome is reported as “inactive”.
For `O=S1(=O)CCCO1`, the outcome was “inactive”.
In the case of `OCc1ccccc1`, the outcome is reported as “inactive”.
For `FC(F)=C(F)C(F)(F)C(F)(F)C(F)(F)C(F)(F)C(F)(F)C(F)(F)F`, the outcome was “inactive”.
In the case of `NC(=O)N1c2ccccc2C=Cc2ccccc21`, the outcome is reported as “inactive”.
For `NCC(F)(F)C(F)(F)C(F)(F)C(F)(F)F`, the outcome was “inactive”.
With `CCc1cccc(CC)c1N` the outcome was “inactive”.
